Assay outcomes: PubChem, National Center for Advancing Translational Sciences (NCATS)
In the library only some 6% were active in any assay of this set; here they are far more common.
Chronic BCR inh: blocks chronic active B-cell receptor signaling; hit rate 0.05% among 340,000; Potency, µM (titrated, usually from 46.1 µM), for the others: top-dose activity change, negative = inhibition, actives largely listed as inhibitors; AID 493014; ABC-DLBCL IkBa-CBG/CBR reporter, luminescence ratio, 4 h; active = well fitted inhibition curve with a large enough effect in the signal ratio, with a control signal flat, not every such curve was filed as active; inconclusive = small, poorly fitted or top-dose-only effect, or effect the other way, or a change in a side signal; the % refers to the signal ratio;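 also: potency is read from the fitted curve at half-maximal effect; plate controls were basal doxycycline-induced cells for no effect and cells given 10 µM MG132 for full effect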
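TMD8 ABC-DLBCL cells carrying doxycycline-inducible green luciferase fused to IkappaBalpha plus unfused red luciferase were exposed to compounds (up to 46 uM) for 4 hrs at 37C. Activity came from the overlap-corrected green/red luminescence ratio.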
D3 antag: blocks the human D3 dopamine receptor. hit rate 2.5% among 360,000. P35462. max response, negative = inhibition, %. AID 652054. D3R cells, DiscoveRx beta-arrestin luminescence, antagonist mode; hits give low values; in the data active = max response below about -50%; inconclusive = no clear call, values can overlap the other calls; also: % is scaled to controls: 0 for no effect and ±100 for the full control effect
Target sequence (P35462 whole entry, looked up): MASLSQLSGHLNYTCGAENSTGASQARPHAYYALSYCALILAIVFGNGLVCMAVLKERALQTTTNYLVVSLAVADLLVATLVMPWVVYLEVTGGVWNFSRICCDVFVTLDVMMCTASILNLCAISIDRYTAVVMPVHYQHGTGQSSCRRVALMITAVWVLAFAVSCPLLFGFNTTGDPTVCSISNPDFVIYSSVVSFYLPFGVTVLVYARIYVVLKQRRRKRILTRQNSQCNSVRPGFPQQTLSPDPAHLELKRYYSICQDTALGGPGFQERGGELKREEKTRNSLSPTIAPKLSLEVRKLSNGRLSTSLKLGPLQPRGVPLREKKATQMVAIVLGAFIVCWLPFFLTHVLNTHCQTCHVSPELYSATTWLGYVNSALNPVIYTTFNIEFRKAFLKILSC
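Cells expressing the human receptor were seeded at 1500 cells/well, incubated overnight at 37 degrees C in 5% CO2, then exposed to library compounds with dopamine controls for 90 minutes at 37 degrees C before luminescent detection.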
D1 PAM: human D1 dopamine receptor positive modulation; hit rate 0.036% among 360,000; HEK293 TREx D1 cells, calcium flux, dopamine EC20 potentiation; potentiation, % at 10 µM; AID 504651; in the data active = potentiation above about 30%; also: 0% is about no effect
D1 ag: activates the human D1 dopamine receptor | AID 504660 | activation, % at 2 µM | P21728 | HEK293 T-REx D1 cells, calcium flux, agonist mode | hit rate 1% among 360,000; in the data active = activation above about 30%; also: 0% is about no effect
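Tetracycline-induced HEK293 TREx D1 cells, force-coupled to calcium signalling, were dye-loaded with a no-wash calcium kit. Compound was pin-added after a 10 s baseline. Fluorescence was read kinetically at 1 cycle/s for 180 s, with calcium rises flagged as agonism.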
DRD3 agonist: activates the human D3 dopamine receptor; P35462; max activation, %; D3R DiscoveRx beta-arrestin cells, luminescence, 90 min; hit rate 0.58% among 410,000; AID 652048; in the data active = max activation above about 30%; also: 0% is about no effect
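Agonist mode: compounds and dopamine controls were applied to plated cells for 90 min at 37 degrees C after an overnight attachment at 1500 cells/well. Luminescent read-out followed 30 - 60 minutes at room temperature with DiscoveRx detection reagent.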
D1 antag: antagonists of human D1 dopamine receptor. P21728. HEK293 TREx D1 cells, calcium flux, dopamine EC80; hits give low values. activity change, negative = inhibition, % at 10 µM. hit rate 3.2% among 360,000; in the data active = activity change below about -30%; also: % is scaled to controls: 0 for no effect and ±100 for the full control effect
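Using tetracycline-induced force-coupled D1 Hek293 cells and a calcium dye, signals were followed for 180 s after compound, then for 180 s after EC80 dopamine, to detect inhibitors.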
* hit, by the source's call; ? = inconclusive; / = not tested or not shown.

SMILES | Chronic BCR inh | D3 antag | D1 PAM | D1 ag | DRD3 agonist | D1 antag
Cc1ccc(CN(Cc2ccco2)C(=O)c2ccc(Cl)cc2)o1 | / | / | -2 | 0 | -3 | -2
Cc1noc(/C=C/N(C)C)c1S(=O)(=O)N1CCN(c2ccccc2)CC1 | ? | 16 | -5 | 1 | -2 | -37*
COc1cc(C)ccc1OCCSc1nc2ccc(NC(=O)c3ccccc3F)cc2s1 | / | / | -1 | 17 | 2 | 0
CCOc1cccc(C(=O)Nc2ccc(NC(=O)c3cc4ccccc4o3)c(OC)c2)c1 | 2% | 13 | -3 | 7 | 10 | -39*
CC(=O)c1ccc(OCC(O)CN2CCN(CC(O)COc3ccc(C(C)=O)cc3)CC2)cc1 (stereo not given) | 1% | -5 | -5 | 5 | -12 | -11
CC(C)(C)C(c1nc2ccccc2[nH]1)n1c(-c2cc(Cl)cc(Cl)c2)nc2ccccc21 (stereo not given) | / | 62 | / | / | 13 | /
COc1ccc(COC(=O)c2ccc(Cl)c(S(=O)(=O)N3CC(C)OC(C)C3)c2)cc1 (stereo not given) | 1% | 15 | 0 | 13 | 5 | 1
O=C(Nc1ccc(N2CCOCC2)cc1)C1(c2ccc(Cl)cc2)CCC1 | -1% | 1 | -4 | 43* | -2 | -3
C/C(=N\Nc1cc(N2CCOCC2)nc(C)n1)c1ccc(F)cc1 | ? | -5 | 1 | 1 | 2 | 7
CC(Oc1ccc(Cl)cc1Cl)C(=O)NNC(=O)C(=O)N1CCCCC1 (stereo not given) | -9% | -12 | -1 | 1 | 10 | -86*
CC(=O)c1c(O)cc(O)c(C(C)=O)c1O | ? | 30 | -7 | 3 | 13 | -45*
CCC(CC)C(=O)Nc1cccc(-c2cn3cccnc3n2)c1 | -28% | / | 4 | 3 | -15 | -34*
Cc1ccc(OCC(=O)Nc2ccc3oc(=O)ccc3c2)c(C)c1 | -2% | -15 | -7 | 3 | -4 | -56*
COc1cc(C2NC(=O)C(C#N)=C(S)N2c2ccccc2)ccc1OC(C)C (stereo not given) | ? | -67* | -4 | -2 | 0 | -4
CC(=O)c1c(C)[nH]c(C(=O)COC(=O)c2cc(C)oc2C)c1C | -2% | -9 | -2 | 14 | 11 | -22
Cc1ccccc1Nc1c(-c2ccc(N3CCOCC3)cc2)nc2ccccn12 | / | / | 2 | -2 | 1 | 17
CCOC1=C2CN(S(=O)(=O)c3ccc(C)cc3)C(c3ccccc3)CC2N(S(=O)(=O)c2ccc(C)cc2)C(c2ccc(Br)cc2)C1 (stereo not given) | / | -2 | / | / | 5 | /
Cc1ccc2nc(N/C(=N/S(=O)(=O)c3ccc(F)cc3F)c3ccccc3)sc2c1 | ? | 0 | 1 | 13 | 1 | 3
COc1ccccc1-c1nnc2n(CCc3ccccc3)c(=O)c3ccccc3n12 | / | / | 1 | 0 | 9 | 2
Cc1cccc(-n2ccnc2SCC(=O)Nc2cccc(S(=O)(=O)NC3=NCCC3)c2)c1C | 5% | 4 | -1 | 2 | -6 | 0
Cc1ccc(-c2noc(CCC(=O)NCCCN3CCN(c4cccc(Cl)c4)CC3)n2)cc1 | ? | ? | -9 | 82* | -26 | -73*
O=C(NCc1ccc2c(c1)OCO2)C(=O)NCC1OCCN1S(=O)(=O)c1ccc(Br)cc1 (stereo not given) | -14% | 3 | -5 | 8 | -13 | -7
OC(c1ccc(F)c(F)c1)c1nc(-c2cnc3ccccc3c2)cs1 (stereo not given) | / | -6 | / | / | -1 | /
Cc1ccc(C(c2cc(Cl)c3cccnc3c2O)N2CCN(C)CC2)cc1 (stereo not given) | -3% | -118* | -7 | -1 | -31 | -3
O=C(/C=C/c1c(Cl)cccc1Cl)n1cccn1 | -19% | -74* | -10 | 7 | -8 | -14
SMILES | Chronic BCR inh | D3 antag | D1 PAM | D1 ag | DRD3 agonist | D1 antag
O=C(Nc1ccc2c(c1)OCCO2)C(c1ccnc2ccccc12)N1CCC(Cc2ccccc2)CC1 (stereo not given) | / | -16 | / | / | -6 | /
O=C(COC(=O)CCC(=O)c1ccc(F)cc1)NCc1ccco1 | -1% | -7 | -8 | 0 | -4 | -32*
COc1ccc(NS(=O)(=O)c2ccc(-c3cnc(C4CC4)o3)cc2)cc1OC | ? | -2 | -7 | 17 | -1 | -31*
COc1ccc(C)cc1S(=O)(=O)N(CC(=O)N1CCOCC1)c1cc(C)cc(C)c1 | 1% | -4 | -3 | 2 | -1 | 5
N#C/C(=C\c1ccncc1)c1nc2ccccc2c(=O)[nH]1 | ? | -4 | -4 | 7 | -1 | -39*
O=C(CCC1N=C2c3ccccc3N=C(SCC(=O)Nc3ccc(F)cc3)N2C1=O)NCc1ccco1 (stereo not given) | -1% | / | -2 | 3 | -3 | 0
Cc1c(N=C2N=C(NC(=O)NC(C)(C)C)c3ccccc32)c(=O)n(-c2ccccc2)n1C | ? | 11 | -5 | 0 | 1 | -4
CCC(C)NC(=O)c1ccccc1NC(=O)c1ccc(CSc2ccccc2)cc1 (stereo not given) | ? | 6 | -4 | 36* | 4 | -4
COc1cc2ccccc2nn1 | -3% | -21 | -2 | 1 | -6 | -28
CCCNC(=O)C1(C)CCN(C(=O)c2ccc(F)c(Cl)c2)C1 (stereo not given) | / | 24 | / | / | 7 | /
COc1cccc(C(=O)NNC(=O)CCN2CCN(c3ccccc3)CC2)c1 | 0% | ? | / | / | 9 | /
O=C(CNC(=O)c1nc[nH]c1C(=O)NCC(=O)OCc1ccccc1)OCc1ccccc1 | 14% | 82 | -6 | 2 | 5 | 11
O=C(/C=C/c1cccnc1)/C=C/c1cccnc1 | ? | -102* | -2 | 3 | -17 | 17
COC(=O)C1=CN(c2ccccc2OC)C(N)=C(C#N)C1c1cccc([N+](=O)[O-])c1 (stereo not given) | / | -8 | / | / | -7 | /
NC(=O)COC(=O)c1ccc(S(=O)(=O)NCc2ccco2)cc1 | 2% | -24 | -8 | 4 | -5 | -1
COc1ccc(NC(=O)Cn2c(=O)n(Cc3ccco3)c(=O)c3cc(OC)c(OC)cc32)cc1 | / | / | -2 | 2 | 5 | 17
CCCNC(=O)c1ccc2c(=O)c(O)c(C)[nH]c2c1 | ? | 21 | -5 | 4 | 33* | -6
Cc1cccc([C@@H](NC(=O)OC(C)(C)C)C(=O)OC(C)(C)C)c1 | ? | 8 | 5 | -5 | 4 | /
CC1(C)N=C(N)N=C(N)N1c1ccc(OCCCOc2ccccc2)c(Cl)c1 | 4% | -2 | -4 | 4 | 1 | -2
O=C(CSc1nnc(-c2ccncc2)n1-c1ccccc1)Nc1ccc(Br)cc1 | 5% | / | 0 | -1 | -9 | -1
CCC/C(=N\NC(=O)c1csc(C)c1C)c1cccs1 | ? | -51* | -14 | 2 | -10 | 6
CCN(CC)C(=O)c1sc(NC(=O)c2nc3ncccn3n2)c(C(=O)OC)c1C | / | / | -3 | 0 | -6 | -17
CCOC(=O)C1CCCN(S(=O)(=O)c2ccc3[nH]c(=O)oc3c2)C1 (stereo not given) | / | / | 0 | 1 | -5 | -41*
Clc1ccc2nc(CN3CCCCCC3)cn2c1 | 7% | -85* | -11 | 8 | -5 | -2
